Source: PubChem
Shown are actives, neighbours in structure and some others; about 12% of the full set was active somewhere.
L3MBTL1 block: blocks human L3MBTL1; AlphaScreen L3MBTL1–H3K9me1 peptide binding; 230,000 tested, 0.66% active; Potency, µM (doses to about 57.1 µM), inactives show at the highest dose activity, negative = inhibition, actives largely listed as inhibitors; Q9Y468; also: % is scaled to controls: 0 for no effect and ±100 for the full control effect; nearly all actives have a fitted effect of over 60% in size
Target sequence (Q9Y468 whole entry, looked up): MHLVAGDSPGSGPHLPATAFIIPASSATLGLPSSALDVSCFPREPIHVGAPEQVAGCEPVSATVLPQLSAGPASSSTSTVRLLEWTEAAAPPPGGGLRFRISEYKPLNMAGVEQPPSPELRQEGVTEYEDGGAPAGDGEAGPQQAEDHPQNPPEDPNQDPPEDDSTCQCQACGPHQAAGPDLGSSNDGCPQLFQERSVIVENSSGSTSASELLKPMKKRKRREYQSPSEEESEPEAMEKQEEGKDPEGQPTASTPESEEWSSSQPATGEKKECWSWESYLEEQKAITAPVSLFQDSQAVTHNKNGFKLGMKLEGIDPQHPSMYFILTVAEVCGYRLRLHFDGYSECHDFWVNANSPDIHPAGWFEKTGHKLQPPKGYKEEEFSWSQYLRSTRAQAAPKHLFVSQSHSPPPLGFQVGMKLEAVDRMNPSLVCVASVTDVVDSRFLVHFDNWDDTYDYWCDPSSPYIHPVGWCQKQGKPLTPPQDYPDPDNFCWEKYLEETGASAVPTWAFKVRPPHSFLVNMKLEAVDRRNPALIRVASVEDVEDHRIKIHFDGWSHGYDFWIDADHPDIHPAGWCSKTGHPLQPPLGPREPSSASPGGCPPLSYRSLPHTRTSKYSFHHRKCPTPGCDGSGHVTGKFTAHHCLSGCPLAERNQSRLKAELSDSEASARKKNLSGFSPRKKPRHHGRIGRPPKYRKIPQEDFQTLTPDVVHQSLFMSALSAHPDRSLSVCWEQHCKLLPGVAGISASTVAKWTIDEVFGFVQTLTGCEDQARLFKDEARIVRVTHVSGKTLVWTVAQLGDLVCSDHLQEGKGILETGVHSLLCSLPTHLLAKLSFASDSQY
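First, the protein-peptide complex forms for 30 min at room temperature (L3MBTL1 50 nM, biotinylated H3K9me1 peptide 75 nM). Next, compounds are pin-transferred and incubated 30 min. Finally, AlphaScreen beads are added and read after 30 min.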
G9a block: blocks human histone lysine methyltransferase G9a. G9a H3K9 monomethylation, AlphaScreen, 2 h. Potency, µM (top dose mostly 102 µM), for the others: top-dose activity, negative = inhibition, usual class: inhibitors. 350,000 tested, 8.8% active; also: % is scaled to controls: 0 for no effect and ±100 for the full control effect; nearly all actives have a fitted effect of over 75% in size
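Quantitative HTS format: methyltransferase activity on a biotin-tagged H3K9 peptide is measured by AlphaScreen, using a rabbit anti-monomethyl-H3K9 antibody with streptavidin donor and anti-IgG acceptor beads. Final levels are 20 nM enzyme, 500 nM peptide, 20 uM SAM; 2 h RT.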
BAZ2B inh: blocks human BAZ2B | Q9UIF8 | AlphaScreen BAZ2B-H3K14Ac peptide displacement | Potency, µM (top dose mostly 114 µM), without a hit: at the highest dose activity change, negative = inhibition, actives largely listed as inhibitors | 360,000 tested, 4.4% active; also: % is scaled to controls: 0 for no effect and ±100 for the full control effect; nearly all actives have a fitted effect of over 60% in size
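BAZ2B 50 nM plus b-H3(5-23)K14Ac 50 nM, PBS pH 7.4/0.01% Tween-20, 30 min RT; compound added (max 110 uM), 30 min RT; streptavidin donor/Ni-chelate acceptor beads 10 ug/mL final, 20 min dark; AlphaScreen read.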
HP1b binding inh: inhibitors of HP1-beta chromodomain binding to methylated histone tails. P83916. AlphaScreen HP1-beta / biotin-H3K9me3 peptide binding. Potency, µM (titrated, usually from 114 µM), inactives show at the top dose activity change, negative = inhibition, usual class: inhibitors. 390,000 tested, 0.56% active. AID 540317; also: nearly all actives have a fitted effect of over 70% in size
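Compound inhibition of the preformed complex between 50 nM HP1-beta and 50 nM biotinylated H3K9me3 peptide was read by AlphaScreen. Buffer was PBS pH 7.4 with 0.01% Tween-20. Incubations ran 30 min at room temperature, with 10 ug/mL donor/acceptor beads.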
JMJD2A Tudor inh: blocks the human JMJD2A Tudor domain; O75164; 390,000 tested, 4.4% active; AlphaScreen JMJD2A-Tudor / H3K4me3 peptide binding; Potency, µM (highest dose often 114 µM), for the others: at the top dose activity change, negative = inhibition, most hits filed as inhibitors; also: % is scaled to controls: 0 for no effect and ±100 for the full control effect; nearly all actives have a fitted effect of over 50% in size
Sfp PPTase inh: inhibitors of Bacillus subtilis Sfp phosphopantetheinyl transferase; Biochemical Sfp PPTase activity, qHTS; Potency, µM, for the others: largest response in the series, negative = inhibition, usual class: inhibitors; 310,000 tested, 3.5% active;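 also: the enzyme is Sfp with the accession as filed and its product quenches rhodamine fluorescence; 0% = enzyme reaction without inhibitor and -100% = no enzyme wells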
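Step 1, compound plus 15 nM Sfp-PPTase, 15 min, room temperature. Step 2, add rhodamine-CoA (5 uM) and BHQ-2-YbbR (12.5 uM). Step 3, read 525/598 nm fluorescence at 0 and 30 min.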
* marks the source's active call; other numbers are inactive results; ! = not confirmed by another sample; [ ] = remark or other dose. Calls follow the shape of the dose curve; as a rule, active = well fitted curve in the direction sought with a large enough effect; inconclusive = small, poorly fitted or top-dose-only effect, or another doubt; inactive = no such curve, though single readings can be large; an effect the other way counts as inactive or inconclusive. Potency is read from the fitted curve at half-maximal effect.

`CNc1nc(C23CC4CC(CC(C4)C2)C3)cs1` gave G9a block 31.6µM*, BAZ2B inh -2.9%, HP1b binding inh -4.8%, JMJD2A Tudor inh -19.9% and Sfp PPTase inh -25.3%.
Cc1n[nH]c(=O)nc1NCc1ccccc1 was read as L3MBTL1 block 7.7%, G9a block 29.4%, BAZ2B inh 27.2%, HP1b binding inh 16.5%, JMJD2A Tudor inh -15.3% and Sfp PPTase inh 3.9%.
`Oc1ccc2ccccc2c1C1Nc2cccc3cccc(c23)N1` gave G9a block 5.01µM*, BAZ2B inh 39.8µM*, HP1b binding inh inconclusive, JMJD2A Tudor inh 44.7µM* and Sfp PPTase inh -8.8%.
O=C1ON=C(c2ccccc2[N+](=O)[O-])/C1=C/c1cccc([N+](=O)[O-])c1O was read as L3MBTL1 block 4.8%, G9a block 1µM*, BAZ2B inh -2.5%, HP1b binding inh 29.7% and JMJD2A Tudor inh inconclusive.
`O=c1cc(CO)oc(C(Nc2ccccn2)c2ccc(F)cc2)c1O` (stereo not drawn) gave L3MBTL1 block 3.0%, G9a block -119.8%[12.7 µM], BAZ2B inh -27.2%, HP1b binding inh inconclusive, JMJD2A Tudor inh 39.8µM* and Sfp PPTase inh 10µM*.
For CCCN(CCC)S(=O)(=O)c1cc2c3c(c1)CCN3C(=O)CC2 the results were G9a block -2.8%, BAZ2B inh -3.8%, HP1b binding inh 24.9%, JMJD2A Tudor inh -7.2% and Sfp PPTase inh 19.5%.
Screening COc1ccc(-c2nc3cnc(OC)nc3n(Cc3cccc(OC)c3)c2=O)cc1 returned G9a block 9.6%[12.7 µM] and Sfp PPTase inh 22.3%.
`CC[C@H](C)C(=O)O[C@H]1C[C@@H](C)C=C2C=C[C@H](C)[C@H](CC[C@@H]3C[C@@H](O)CC(=O)O3)[C@H]21` gave L3MBTL1 block -13.3%, G9a block 15.8µM*!, BAZ2B inh -21.8%, HP1b binding inh 11.3%, JMJD2A Tudor inh -15.8% and Sfp PPTase inh 7.9%.
Screening COc1cccc(OCCOc2ccc(/C=C3/SC(=S)NC3=O)cc2)c1 returned G9a block 7.94µM*, BAZ2B inh 44.7µM*, HP1b binding inh inconclusive, JMJD2A Tudor inh 56.2µM* and Sfp PPTase inh 50.1µM*.
For CCN(C/C=C/c1ccccc1OC)Cc1ccccc1 the results were L3MBTL1 block 3.3%, BAZ2B inh inconclusive, HP1b binding inh inconclusive, JMJD2A Tudor inh 20µM* and Sfp PPTase inh -13.1%.
CC(OC(=O)CC1CC2CCC1C2)C(=O)Nc1cccc(S(=O)(=O)N2CCOCC2)c1 (stereo not drawn) was read as L3MBTL1 block 7.7%, G9a block inconclusive, BAZ2B inh -2.4%, HP1b binding inh 4.5% and JMJD2A Tudor inh -12.6%.
`Cc1ccc(NC(=O)c2sc3ncnc(N(C)C4CCCCC4)c3c2C)cc1` gave G9a block inconclusive, BAZ2B inh 1.5%, HP1b binding inh 36.7% and JMJD2A Tudor inh -28.0%.
O=C(CCNC(=O)c1ccc([N+](=O)[O-])cc1)Nc1nccs1 was read as L3MBTL1 block 6.5%, G9a block 50.1µM*, BAZ2B inh -17.3%, HP1b binding inh 44.9%, JMJD2A Tudor inh -0.6% and Sfp PPTase inh 11.5%.
C=C(C)CN1C(=O)C(O)(CC(=O)c2ccc3c(c2)OCCO3)c2ccccc21 (stereo not drawn) was read as L3MBTL1 block 5.0%, G9a block 3.8%[12.7 µM], BAZ2B inh 3.2%, HP1b binding inh 25.0%, JMJD2A Tudor inh -8.0% and Sfp PPTase inh 23.6%.
Screening COc1ccc(N2CCN(CCCNC(=O)C3CCCN(S(=O)(=O)c4cnc[nH]4)C3)CC2)cc1 (stereo not drawn) returned L3MBTL1 block -10.0%, G9a block 50.1µM*, BAZ2B inh 6.4%, HP1b binding inh 38.2%, JMJD2A Tudor inh inconclusive and Sfp PPTase inh 2.6%.
`CCc1cc2ccccc2nc1SCC(=O)N1CCN(C(=O)c2ccco2)CC1` gave L3MBTL1 block 2.1%, G9a block 50.1µM*, BAZ2B inh inconclusive, HP1b binding inh 30.3%, JMJD2A Tudor inh -13.8% and Sfp PPTase inh -6.8%.
For Cc1ccc(S(=O)(=O)OC[C@@H]2CN3[C@H](c4ccc(Br)cc4)[C@H](C)CC[C@H]3C(=O)O2)cc1 the results were Sfp PPTase inh 1.4%.
Screening CCn1c(CCNC(=O)c2cccs2)nnc1SCC(=O)Nc1nc(-c2ccccc2)cs1 returned L3MBTL1 block -3.6%, G9a block -9.7%[59 µM], BAZ2B inh -6.6%, HP1b binding inh 6.0%, JMJD2A Tudor inh -26.9% and Sfp PPTase inh 11.4%.
CC1CCN(S(=O)(=O)c2cccc(-c3nnc(-c4cccnc4)o3)c2)CC1 was read as G9a block 22.3%[59 µM], BAZ2B inh 0.1%, HP1b binding inh -10.2%, JMJD2A Tudor inh 28.2µM* and Sfp PPTase inh 16.7%.
For Cc1cc(C(=O)O)ccc1-c1ccc(/C=C2\NC(=O)N(Cc3ccc(F)cc3)C2=O)o1 the results were G9a block 28.2µM*, BAZ2B inh 39.8µM*, HP1b binding inh 10.5%[57 µM], JMJD2A Tudor inh inconclusive and Sfp PPTase inh inconclusive.
CC(C)CC(=O)NNC(=S)Nc1ccc(S(N)(=O)=O)cc1 was read as L3MBTL1 block 10.2%, G9a block 5.62µM*, BAZ2B inh -34.7%, HP1b binding inh -2.9%, JMJD2A Tudor inh 1.7% and Sfp PPTase inh 20µM*.
Screening Cc1ccc(/C=N/Nc2nc3ccccc3[nH]2)s1 returned L3MBTL1 block -10.0%, G9a block 22.2%[59 µM], BAZ2B inh inconclusive, HP1b binding inh -21.4%, JMJD2A Tudor inh inconclusive and Sfp PPTase inh -9.0%.
For O=C(CN1CCOc2ccccc21)NCc1ccco1 the results were L3MBTL1 block -13.8%, G9a block inconclusive, BAZ2B inh -1.0%, HP1b binding inh 41.3%, JMJD2A Tudor inh -12.7% and Sfp PPTase inh inconclusive.
`COCCNC(=S)N/N=C/c1ccccc1C(=O)O` gave G9a block 8.91µM*, BAZ2B inh inconclusive, HP1b binding inh 17.4%, JMJD2A Tudor inh inconclusive and Sfp PPTase inh 63.1µM*.
For COc1ccccc1NC1=NCC(=O)N1Cc1ccccc1 the results were L3MBTL1 block 11.6%, G9a block 3.8%[0.501 µM], BAZ2B inh -8.4%, HP1b binding inh 16.0%, JMJD2A Tudor inh -5.3% and Sfp PPTase inh -14.0%.
